BH1578 lux ind – inducers of Vibrio cholerae quorum light production without autoinducers; AID 588436; activation, % at 18.7 µM; 350,000 tested, 0.16% active; V. cholerae BH1578 lux reporter, luminescence, 6 h; in the data active means activation mostly above about 9.7%, no sharp cut-off; inconclusive means no clear call, values can overlap the other calls; inactive means mostly below about 3.7%
Anthrax LF inh2 – inhibitors of Bacillus anthracis lethal factor protease; P15917; AID 588501; multiplex microsphere protease cleavage assay, LF; 360,000 tested, 0.12% active; inhibition, % at 10 µM
BoNT-F LC inh – inhibitors of Botulinum neurotoxin F light chain protease. Multiplex microsphere protease cleavage assay, flow cytometry. inhibition, % at 10 µM. 360,000 tested, 0.22% active. AID 588497; in the data active means inhibition above about 35%, passing the limit was not always enough; inconclusive means no clear call, values can overlap the other calls
Autofluor counter – compound fluorescence in toxin protease inhibitor counterscreen; compound autofluorescence counterscreen, microsphere flow cytometry; stronger effect = higher value; fluorescence intensity (test concentration not listed); 360,000 tested, 3.1% active; in the data active means fluorescence intensity above about 16000; inconclusive means no clear call, values can overlap the other calls
BJeLR lethal – BJeLR cell viability loss; BJeLR (HRASV12) viability, CellTiter-Glo ATP luminescence, 48 h; 300,000 tested, 0.17% active; inhibition, % (test concentration not listed); in the data active means inhibition above about 50%; inconclusive means no clear call, values can overlap the other calls
BoNT A protease – BoNT A light chain protease inhibition | 360,000 tested, 0.17% active | inhibition, % at 10 µM | AID 588499 | multiplex microsphere protease substrate cleavage, flow cytometry
BoNT-A LC CP1 – BoNT/A light chain protease inhibition; shares compounds with BoNT-F LC inh; multiplex microsphere protease assay, flow cytometry; inhibition, % at 10 µM; 720 tested, 3% active; AID 602139; in the data active means inhibition above about 32%
BoNT-F LC CP1 – BoNT/F light chain protease inhibition | shares compounds with BoNT-F LC inh | 720 tested, under 10 active | inhibition, % at 10 µM | multiplex microsphere protease cleavage assay, flow cytometry; call rule not given here
LF protease CP1 – inhibitors of Bacillus anthracis lethal factor protease; AID 602142; multiplex microsphere protease cleavage assay, LF; shares compounds with BoNT-F LC inh; 720 tested, under 10 active; inhibition, % at 10 µM; call rule not given here
Hits are given with their value; - = inactive; ? = inconclusive; . = not tested or not shown. This is a sample that favours compounds with a hit; in the whole collection about 3.7% have one here. Unless noted, no stated cut-off is given here; in the data, active means inhibition above about 30%; inconclusive means no clear call, values can overlap the other calls; inactive means below that.

SMILES	BH1578 lux ind	Anthrax LF inh2	BoNT-F LC inh	Autofluor counter	BJeLR lethal	BoNT A protease	BoNT-A LC CP1	BoNT-F LC CP1	LF protease CP1
CC(=O)C1=C(C)NC(=O)CC1c1ccc(F)cc1 (configuration not stated)	-	-	-	-	-	-	.	.	.
Cc1cccc(C)c1-n1nnnc1C(c1ccccc1OC(F)(F)F)N1CCN(C/C=C/c2ccccc2)CC1 (configuration not stated)	.	-	-	-	.	-	.	.	.
COc1ccc(C(=O)NCC2CCCO2)cc1 (configuration not stated)	-	-	36	-	-	-	-	-	-
CCc1nc2c(OCCc3cccc(OC)c3)cccn2c1N(C=O)Cc1ccc(OC)cc1	-	-	-	-	.	-	.	.	.
Cc1ccc(N2CC(C(=O)Nc3ccccc3C(=O)NC3CCCCC3)CC2=O)cc1 (configuration not stated)	-	-	-	-	-	-	.	.	.
O=[N+]([O-])c1cccc(-c2cn3nc(-c4ccccc4)c(-c4ccccc4)nc3n2)c1	-	33	48	-	-	67	40	-	-
CCN1C[C@@H]2[C@@H]3C(=O)N(Cc4ccccc4)C(=O)[C@@H]3[C@](CC)(C1=O)N2C(=O)c1ccc(Cl)c(Cl)c1	-	-	-	-	.	-	.	.	.
COc1ccc(NC(=O)C2CC(c3ccc(Cl)cc3)=NO2)cc1 (configuration not stated)	-	45	-	-	-	-	-	-	-
Cc1cccc(C)c1OCc1n[nH]c(=S)o1	-	-	-	-	-	-	.	.	.
COc1ccc(C)cc1NC(=O)CN(C)S(=O)(=O)c1cccs1	-	-	-	-	-	-	.	.	.
CC(=O)Nc1ccc(NC(=O)CSc2nnc(N)n2-c2ccccc2)cc1	-	-	39	-	.	-	-	-	-
O=C(c1ccccc1F)c1cn(Cc2ccc(F)cc2)c2ccccc12	-	-	-	-	-	-	.	.	.
CCc1ccc(CN(C)Cc2c(C(=O)N3CCOCC3)nc3c(C)cccn23)nc1	-	-	-	-	.	-	.	.	.
CC(C)Nc1nc(NCc2ccccc2)c2sccc2n1	-	-	-	-	.	-	.	.	.
O=C(Oc1ccc(N(Cc2cccs2)C2=NS(=O)(=O)c3ccccc32)cc1)c1ccc(Cl)cc1	-	-	-	-	-	-	.	.	.
CCOc1ccc(-c2nc(CSc3nncs3)cs2)cc1OC	-	-	41	?	-	-	-	-	-
O=C(NC(c1cccnc1)C(F)(F)F)c1cc(COc2ccc3c(c2)CCCC3)on1 (configuration not stated)	-	-	-	-	-	-	.	.	.
CC(C)N(C)Cc1cn(C)nc1-c1ccc(Oc2ccccc2)cc1	-	-	36	-	-	-	-	-	-
Cn1c(=O)c(/C=C/c2ccccc2)nc2ccccc21	-	-	-	-	-	49	40	-	-
O=C(NCc1ccc(F)cc1)c1cc(C2CCCCN2C(=O)CCCc2ccccc2)on1 (configuration not stated)	-	-	-	-	.	-	.	.	.
Cc1cc2nc(-c3ccccc3)c(Cc3ccccc3)n2c(C)c1Br	.	-	-	-	.	-	.	.	.
CCOC1=C2CN(S(=O)(=O)c3ccccc3)[C@H](c3ccccc3)C[C@H]2n2c(=O)n(-c3ccccc3)c(=O)n2C1	.	-	-	-	.	-	.	.	.
O=C(COc1ccc(Br)cc1Cl)NC1CCN(Cc2ccccc2)CC1	-	-	-	-	-	-	.	.	.
O=C(CCSc1nnc(-c2ccccc2)o1)N1CCOCC1	-	-	-	-	-	-	.	.	.
CNc1cc(C)c(C#N)c2nc3ccccc3n12	-	32	-	-	-	-	-	-	-
SMILES	BH1578 lux ind	Anthrax LF inh2	BoNT-F LC inh	Autofluor counter	BJeLR lethal	BoNT A protease	BoNT-A LC CP1	BoNT-F LC CP1	LF protease CP1
NC(=O)c1ccccc1N/C=C1\CCCCC1=O	-	-	-	-	-	-	.	.	.
O=C(O)c1oc2ccccc2c1CSc1ccc(Cl)cc1	-	-	-	-	-	-	.	.	.
CC(C(=O)c1ccc(Cl)cc1Cl)n1cncn1 (configuration not stated)	-	-	-	-	-	-	.	.	.
CCOC(=O)C(C)N1c2cccc3cccc(c23)S1(=O)=O (configuration not stated)	-	-	-	-	.	-	.	.	.
O=C1C2C3C=CC(CC3)C2C(=O)N1c1ccc(Cl)cc1Cl (configuration not stated)	-	-	60	-	-	-	-	-	-
Cn1nc(-c2ccc(C(=O)NCC3CCCO3)cc2)c2ccccc2c1=O (configuration not stated)	-	-	-	-	-	-	.	.	.
CCNC(=O)CC1C(=O)N(c2ccc(C)cc2)C(=O)N1CCOC (configuration not stated)	-	-	36	-	-	-	-	-	-
CCOC(=O)NCc1ccc2c(c1)cc(C)n2C	-	42	-	-	-	41	-	-	-
O=C1C2C3C=CC(C3)C2C(=O)N1c1n[nH]c(-c2cccnc2)n1 (configuration not stated)	-	-	-	-	-	-	.	.	.
Cc1cc2cc(CNC(=O)c3cccs3)ccc2n1C	-	-	-	-	-	79	-	-	-
COc1ccc(Cl)cc1NC(=O)CSc1nnc(CNC(=O)c2cccs2)o1	-	-	-	-	-	-	.	.	.
CCC(CC)C(=O)NCc1ccc2c(c1)cc(C)n2C	-	-	-	-	-	32	-	-	-
Cc1nc(N2CCN(C(c3ccccc3)c3ccccc3)CC2)[nH]c(=O)c1C	-	-	35	-	-	-	-	-	-
Cc1ccc(S(=O)(=O)NCC(=O)NC2CCCCCC2)cc1	-	-	-	-	-	-	.	.	.
Cc1ccc(NC(=O)c2ccc(OC(F)F)cc2)cc1S(=O)(=O)N(C)C	-	-	-	-	-	-	.	.	.
COCCCn1cc(CN2CC(N3CCN(C4CCN(C)CC4)CC3)CS2(=O)=O)nn1 (configuration not stated)	.	-	-	-	.	-	.	.	.
Cc1cc(C)nc(NS(=O)(=O)c2ccc(NC(=O)c3ccc4c(c3)OCCO4)cc2)n1	-	-	36	-	-	-	-	-	-
COc1ccc(CNC(=O)C2CCN(C(=O)c3ccc(-c4ccccc4)cc3)CC2)cc1	-	32	-	-	-	-	-	-	-
COc1ccc(Cl)cc1NC(=O)C1CC(c2c(F)cccc2Cl)=NO1 (configuration not stated)	-	-	37	-	-	-	-	-	-
CS(=O)(=O)N1N=C(c2ccccc2)CC1c1ccc2c(c1)OCO2 (configuration not stated)	-	-	-	19512	-	70	50	.	-
Cc1ccc(S(=O)(=O)Nc2cccc3c2O[C@H](CN(C)Cc2ccccc2)[C@@H](C)CN([C@H](C)CO)C3=O)cc1	-	-	-	-	.	-	.	.	.
Cc1nc2ccc([N+](=O)[O-])cc2c(=O)n1Cc1cccc(F)c1	-	60	85	-	-	-	-	-	-
Cn1c(=O)c(/C=C/c2ccc(F)cc2)nc2ccccc21	-	-	-	-	-	33	-	-	-
COc1ccc(NC(=O)c2oc3cc(C)c(C)cc3c2C)c(OC)c1	-	-	-	-	-	-	.	.	.
